# Screening data from PubChem BioAssay.
# SRC3 TRFRET art – counter-screen for PPARgamma SRC-3 recruitment agonists: TR-FRET artefact; PPARgamma/SRC-3 format; stronger effect = higher value; TR-FRET ratio at 8 µM; 99,000 compounds, 0.39% hits
# SRC2 TRFRET art – counter-screen for PPARgamma SRC-2 recruitment agonists: TR-FRET artefact; stronger effect = higher value; 200,000 compounds, 0.4% hits; TR-FRET ratio at 8 µM
# PPARg SRC3 recr – PPARgamma-driven SRC-3 recruitment agonism; AID 731; 200,000 compounds, 0.26% hits; biochemical PPARgamma/SRC-3 coactivator recruitment assay; activation, % at 8 µM; in the data active = activation above about 23%
# Target sequence (P37231 whole entry, looked up): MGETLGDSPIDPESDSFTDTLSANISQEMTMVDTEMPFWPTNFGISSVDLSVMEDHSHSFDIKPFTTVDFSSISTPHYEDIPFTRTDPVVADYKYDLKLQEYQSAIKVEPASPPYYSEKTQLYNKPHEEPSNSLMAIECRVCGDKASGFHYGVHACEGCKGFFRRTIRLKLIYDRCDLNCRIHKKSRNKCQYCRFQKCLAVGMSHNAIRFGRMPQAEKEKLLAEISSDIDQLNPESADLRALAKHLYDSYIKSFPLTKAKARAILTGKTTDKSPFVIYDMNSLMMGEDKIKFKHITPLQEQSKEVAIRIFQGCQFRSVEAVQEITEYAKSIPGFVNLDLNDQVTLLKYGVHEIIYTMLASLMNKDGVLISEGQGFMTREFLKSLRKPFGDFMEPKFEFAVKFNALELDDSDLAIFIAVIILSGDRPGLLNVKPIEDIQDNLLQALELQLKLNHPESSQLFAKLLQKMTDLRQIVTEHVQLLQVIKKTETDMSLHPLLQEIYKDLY
# PPARg SRC-1 ag – agonists of human PPARgamma SRC-1 coactivator recruitment; P37231; PPARgamma-SRC-1 coactivator recruitment biochemical assay; activation, % at 8 µM; 200,000 compounds, 0.41% hits; AID 631; in the data active = activation above about 19%
# PPARg SRC-2 ag – promotes SRC-2 coactivator recruitment by human PPARgamma; AID 1032; 200,000 compounds, 0.34% hits; P37231; activation, % at 8 µM; PPARgamma LBD-SRC-2 recruitment, biochemical; in the data active = activation above about 22%
# SRC1 TRFRET art – TR-FRET artefact, counter-screen to PPARgamma/SRC-1 agonist assay | TR-FRET ratio at 8 µM | AID 1051 | TR-FRET detection artefact counter-screen, emission ratio; stronger effect = higher value | 99,000 compounds, 0.34% hits; in the data active = TR-FRET ratio above about 2300
# A number is an active result; – = inactive; · = not tested or not shown. Hits are enriched below; roughly 0.9% of the tested compounds scored in any of these assays. Rule as the data show it, unless noted: active = TR-FRET ratio above about 2000; inactive = the rest.
SMILES,SRC3 TRFRET art,SRC2 TRFRET art,PPARg SRC3 recr,PPARg SRC-1 ag,PPARg SRC-2 ag,SRC1 TRFRET art
CC(=O)CCc1ccc(OC(=O)c2cccnc2)cc1,·,1983,–,–,26,·
Cc1ccc(-c2csc(NC(=O)c3cc([N+](=O)[O-])ccc3N3CCOCC3)n2)cc1,2579,–,23,–,–,–
CCn1c(=O)cc(OCC(=O)Nc2cccc(C)n2)c2ccccc21,·,–,–,–,–,·
Cc1ccccc1Nc1scc(-c2ccc(Cl)cc2)[n+]1-c1ccccc1C,–,2007,–,–,–,–
O=S(=O)(c1ccccc1)c1nc(-c2ccco2)oc1N1CCOCC1,·,–,–,26,–,·
COC(=O)c1cccc(NC(=O)/C=C/c2ccc([N+](=O)[O-])cc2)c1,2126,–,–,–,–,–
CC1CCCC(NC(=O)COC(=O)CCSc2ccccc2)C1C (configuration not stated),–,–,–,–,–,–
CCOC(=O)c1c(NC(=O)Cc2cccs2)sc(C(=O)NC2CCCCC2)c1C,·,–,–,–,–,·
CSc1ccccc1NC(=O)c1cc(-c2cccnc2)nc2ccc(Br)cc12,2157,–,–,–,–,–
O=C(C1=C[C@@H](c2ccc(C(F)(F)F)cc2)C[C@@H](OCc2ccc(CO)cc2)O1)N1CCOCC1,–,–,–,–,24,–
O=C(N/N=C/c1ccco1)c1ccc(NC(=O)c2ccccc2Cl)cc1,–,1979,–,–,–,–
CC(C)CCNC(=O)C(c1ccco1)N(CCCO)C(=O)Cn1nnc(-c2ccc(F)cc2)n1 (configuration not stated),–,–,–,–,–,–
Cc1ccc(NC(=O)CSc2nnc(-c3ccccc3Br)o2)cc1C,·,–,–,–,–,·
Cc1cccc(N2C(=O)CC(Sc3nc(C)cc(C)n3)C2=O)c1 (configuration not stated),·,–,–,–,–,·
COc1ccc(-c2nc(-c3ccc(NC(=O)c4ccc(Br)o4)cc3)no2)cc1OC,·,–,30,–,–,·
Cc1cc(Br)ccc1NC(=O)CN1C(=S)NC(C)(C)CC1C (configuration not stated),–,–,–,–,–,–
O=C(COc1ccc2ccccc2c1)Nc1ccc(S(=O)(=O)N2CCCCCC2)cc1,·,2073,–,–,–,·
CCOC(=O)/C=c1\s/c(=C\c2ccc3cc(OC)ccc3c2)c(=O)n1CC(=O)NCc1ccc2c(c1)OCO2,–,–,–,–,–,–
O=C(COC(=O)C1CCN(S(=O)(=O)c2cccs2)CC1)c1ccc2c(c1)OCCO2,·,2115,–,–,–,·
CCC(=O)N(Cc1ccco1)c1nc(C(=O)Nc2ccc(Cl)cc2)c(C)s1,–,1971,–,–,–,–
CCn1cc(/C=C/C(=O)Nc2ccn(Cc3c(F)c(F)c(F)c(F)c3F)n2)cn1,–,–,–,–,28,–
O=C1COc2ccc(C(=O)COC(=O)C3CCN(S(=O)(=O)c4cccs4)CC3)cc2N1,·,–,–,–,–,·
O=C1c2cccc(OCC(=O)N3CCCc4ccccc43)c2CCN1Cc1ccccc1,–,–,–,24,–,–
CCOC(=O)C1C(c2cccc(F)c2)NC(=S)NC1(O)C(F)(F)F (configuration not stated),–,–,–,–,–,–
Cc1cccc(N2C(=O)CC(Sc3nc(-c4ccccc4)c4cc(Cl)ccc4n3)C2=O)c1 (configuration not stated),·,2388,–,–,–,·
SMILES,SRC3 TRFRET art,SRC2 TRFRET art,PPARg SRC3 recr,PPARg SRC-1 ag,PPARg SRC-2 ag,SRC1 TRFRET art
CCC(C)n1c(SCC(=O)Nc2cc(C)on2)nc2ccccc2c1=O (configuration not stated),·,–,–,–,–,·
CCOc1cc(/C=N/NC(=O)c2ccc(O)cc2)ccc1Oc1nc(Cl)ncc1F,–,–,–,–,–,2558
CCOC(=O)c1c(NC(=S)Nc2ccc(Cl)cc2)sc(C)c1C,·,–,–,–,–,·
CCOc1ccc(-n2nc3c(=S)[nH]nc(C)c3c2C)cc1,2186,–,–,–,–,–
O=C1OCCN1C(=O)[C@H]1[C@H](c2ccc(Cl)cc2)C(c2cccc(Cl)c2)=NN1c1ccccc1,2817,2617,–,–,–,3296
COc1ccc(C(=O)Nc2nc3c(s2)CCCC3)cc1S(=O)(=O)N1CCCc2ccccc21,2089,–,–,–,–,–
CC1=C(C(=O)Nc2ccc(F)c(F)c2)C(c2cccs2)NC(=S)N1 (configuration not stated),–,1973,–,–,–,2450
Cc1cc(C)cc(N2C(=O)CSC2c2cccs2)c1 (configuration not stated),–,1989,–,–,–,–
O=C(Nc1ccc([N+](=O)[O-])cc1)/C(=C/c1cccc([N+](=O)[O-])c1)NC(=O)C1CCCCC1,·,–,–,–,24.5,·
COc1ccc(-c2cc(-c3cccs3)c(C#N)c(SCC(=O)NCc3ccccc3)n2)cc1,·,–,–,39.4,–,·
CCC1Cc2c(nc3c4c(nc(N5CCOCC5)c(C#N)c24)NC(C)=N3)O1 (configuration not stated),·,–,–,–,–,·
CCn1c(O)c(C=Nc2ccccc2)oc1=S,·,1976,–,–,–,·
CC(C)N(C)C(=O)C(=O)c1cccn1-c1cccc(Cl)c1C#N,–,–,–,–,–,2315
Cc1cc(OC(F)F)ccc1NC(=O)Nc1ccc([N+](=O)[O-])cc1,–,–,–,–,–,–
COc1ccc(/C(N)=N/OC(=O)CN(C)S(=O)(=O)c2ccc(C)cc2)cc1,–,–,–,22.1,–,–
Cc1ccc(CSc2nc3c(cc2C#N)CCC3)cc1,·,–,–,30.3,–,·
C#CC(CC)(CC)NC(=O)NC1CCCCC1,–,–,–,–,–,–
O=C(CSc1c2c(nc3ccc(Cl)cc13)CCCC2)NCCCN1CCOCC1,2256,–,–,–,–,–
CCOC(=O)CN1C(=N)N(c2nc(NC(C)C)nc(NC(C)C)n2)CC1=O,·,–,–,–,–,·
CCOc1ccc(-c2n[nH]c(=S)o2)cc1,–,–,–,–,–,–
Cc1cccc2nc(-c3ccccc3)nc(N3CCC(O)(c4ccc(Cl)cc4)CC3)c12,–,2045,–,–,–,–
COc1cc(C(=O)Nc2nc3ccc4nc(C)sc4c3s2)cc(OC)c1OC,·,–,–,–,–,·
CCC1(c2ccc(F)cc2)NC(=O)N(CC(=O)Nc2ccc(-c3nc4ccc(C)cc4s3)cc2)C1=O (configuration not stated),2350,–,–,–,–,–
CCc1nc(SCc2ccc(F)cc2)[nH]c(=O)c1C#N,·,2794,–,–,57,·
CCN1/C(=C/c2ccc3cc(C)ccc3[n+]2CC)Sc2cc(C)ccc21,–,–,–,–,–,–
SMILES,SRC3 TRFRET art,SRC2 TRFRET art,PPARg SRC3 recr,PPARg SRC-1 ag,PPARg SRC-2 ag,SRC1 TRFRET art
CCOCCCNC(=O)/C(C#N)=C/c1cc(OC)c(O)c([N+](=O)[O-])c1,–,–,–,–,–,–
CCOC(=O)C1=NN(C(=O)COc2ccccc2)C(O)(c2ccc(Br)cc2)C1 (configuration not stated),–,–,–,–,–,–
CC(C)(C)NC(=O)NC(=O)COC(=O)c1ccc(OC(F)(F)F)cc1,–,–,–,–,–,–
CN1/C(=C\C(=O)COC(=O)Cn2nnc(-c3ccccc3)n2)C(C)(C)c2ccccc21,·,2474,–,–,–,·
N#Cc1c(-c2ccc(Br)cc2)cc(-c2cccnc2)nc1N,2107,–,–,–,–,–
O=C(Cc1cccs1)Nc1ccc(-c2nnc(-c3ccco3)o2)cc1,–,–,–,–,–,–
Cc1ccc(NC(=S)NCc2ccc3c(c2)OCO3)cc1C,–,–,–,–,–,–
